EWS-Fli block: EWS/Fli-driven NR0B1 reporter inhibitors, primary screen, A673 cells, NR0B1 luciferase, luminescence, MLPCN library. viability-normalised. inhibition, % at 12.6 µM. actives 0.67% (n = 350,000). AID 651661, 2012;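 active means mean inhibition of at least 50% after viability correction, with every replicate also passing that limit; inconclusive means mean reaches 50% but only one of two replicates passes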;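 further: firefly luciferase signal divided by Alamar Blue viability fluorescence both relative to DMSO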
CFTR F508del cor: F508del CFTR correction, initial screen, CFBE line, single point | activity (quench increase), % at 7.58 µM | CFBE cells, YFP halide quenching; stimulated with forskolin plus potentiator P3; % fluorescence drop versus neutral controls | actives 0.36% (n = 350,000);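 active means mean added fluorescence quench of at least 8% versus neutral control, with both replicates also reaching 8%; inconclusive means only one of the mean or replicate conditions met; inactive means mean below 8% and not both replicates reaching 8%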;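 further: cells transiently co-express mutant CFTR-F508del with the halide-sensitive YFP; corrector assay measuring rescue of mutant channel to the surface after 24 h compound exposure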
PAX8 inh HTS: inhibitors of PAX8-driven TPO luciferase reporter, primary screen, RMG-I cells, single concentration; SteadyGlo, 24 h; inhibition, % at 12.6 µM; actives 1.2% (n = 360,000); AID 652154, 2013;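 active means mean replicate inhibition at least 60% with every replicate also reaching 60%; inconclusive means only one of the two criteria is met; inactive means mean below 60% and not all replicates reaching 60%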;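 further: luciferase light reporting Pax8 driven TPO promoter activity; plate controls were median of neutral control wells for no effect and mitoxantrone controls for full effect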
LGR2 antag: inhibitors of bursicon-induced LGR2 CRE-luciferase signal, primary screen, cell-based, HEK293, CRE-luciferase reporter, bursicon stimulation; actives 0.35% (n = 380,000); inhibition, % at 9.99 µM; bursicon-stimulated, 4 h;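 active means drop in luminescence signal, shown as inhibition above about 50% in the replicate tests, limit read from the data, passing the limit was not always enough; inconclusive means probably only some replicates passing the limit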;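 further: agonist challenge used bursicon conditioned medium at about half maximal strength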
DNA binder FP: DNA binders by acridine orange displacement, dose response, counter-screen for EWS/Fli inhibitor project, biochemical, fluorescence polarization, cherry-pick | shares compounds with EWS-Fli block | actives 2% (n = 640) | salmon sperm DNA acridine orange fluorescence polarization | AC35, µM (titrated, usually from 68 µM), without a hit: at the top dose activity change, negative = DNA binding | AID 720586, 2013;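 active means fitted curve reaches a 35% signal fall AC35 below twice the sample's top valid tested dose, actives reach about 48 µM in these data; inactive means the rest, including activity in the rising direction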;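 further: lower polarization ratio signals compound binding to DNA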
* marks the source's active call; other numbers are inactive results; ? = inconclusive; · = no result shown. Hits are enriched below; roughly 1.8% of the tested compounds scored in any of these assays.

SMILES	EWS-Fli block	CFTR F508del cor	PAX8 inh HTS	LGR2 antag	DNA binder FP
N#CC1=C(N)N2C(=C(C#N)C1c1cccc(Br)c1)Nc1ccccc12 (configuration not stated)	36	7	-8	26	·
O=C(c1nnsc1S(=O)c1ccc(Cl)cc1)N1CCOCC1 (configuration not stated)	78*	1	112*	·	-10%
CC(OC(=O)CNC(=O)COc1ccccc1)C(=O)N(C)Cc1ccccc1 (configuration not stated)	2	-1	1	-1	·
CCc1nc(N)nc(N)c1-c1ccc(Cl)cc1	64*	0	22	-13	6%
O=C(NCc1cccnc1)C1Cc2c(-c3ccc(Cl)cc3)ccnc2O1 (configuration not stated)	52*	1	29	-11	-3%
C[C@@H]1CCCCO[C@@H](CN(C)CC2CCCCC2)[C@H](C)CN([C@H](C)CO)C(=O)c2cc(NC(=O)Nc3ccc(F)cc3)ccc2O1	31	-2	-3	-11	·
Cc1nc2c(-c3ccccc3)c(C)[nH]n2c(=O)c1Cc1ccccc1	2	-1	14	-20	·
C[C@H]1CN([C@@H](C)CO)C(=O)c2cc(N(C)C)ccc2O[C@H]1CN(C)Cc1ccc(C(=O)Nc2ccccc2N)cc1	61*	2	3	10	-8%
COc1ccc(OC)c(-c2nnc3n2N=C(c2ccc(OC)c(OC4CCCC4)c2)CS3)c1	52*	4	89*	·	-13%

Assay outcomes (PubChem)
